Key:
Test in all cases: PBM binding z-score (relative to random genomic background probes); higher = stronger binding; sequences stand for … in GC…GCGATTGACAGCGTAGAATGAAGG
[1] = tested on: FXR:RXRa (NR concentration 270 nM, RXRa partner concentration 90 nM)
Method in brief: (§1)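 Ligand-free nuclear receptor dimers were applied to custom Agilent 4×180K protein-binding microarrays whose double-stranded probes carried direct-repeat seeds, single-nucleotide variants, half-site ablations and random human genomic background sequences in 34-nt variable regions. Incubation lasted 1 h. Binding z-scores were computed against the random background probes from regression-normalized fluorescence.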

[2] = tested on: LXRa:RXRa (NR concentration 270 nM, RXRa partner concentration 90 nM)
Method in brief: as §1

[3] = tested on: LXRa homodimer (NR concentration 270 nM)
Method in brief: as §1

[4] = tested on: LXRb:RXRa (NR concentration 270 nM, RXRa partner concentration 90 nM)
Method in brief: as §1

[5] = tested on: LXRb homodimer (NR concentration 270 nM)
Method in brief: as §1

[6] = tested on: PPARa:RXRa (NR concentration 270 nM, RXRa partner concentration 90 nM)
Method in brief: as §1

[7] = tested on: PPARg:RXRa (NR concentration 180 nM, RXRa partner concentration 90 nM)
Method in brief: as §1

[8] = tested on: PPARg:RXRa 270nM:90nM, anti-RXR (NR concentration 270 nM, RXRa partner concentration 90 nM)
Method in brief: as §1

[9] = tested on: PPARg:RXRa 30nM:10nM, anti-RXR (NR concentration 30 nM, RXRa partner concentration 10 nM)
Method in brief: as §1

[10] = tested on: PPARg:RXRa 90nM:30nM, anti-RXR (NR concentration 90 nM, RXRa partner concentration 30 nM)
Method in brief: as §1

Sequence	PBM binding z-score [1]	PBM binding z-score [2]	PBM binding z-score [3]	PBM binding z-score [4]	PBM binding z-score [5]	PBM binding z-score [6]	PBM binding z-score [7]	PBM binding z-score [8]	PBM binding z-score [9]	PBM binding z-score [10]
CCAACTGGGGCAAAGGTTACCATACTCAGTACGA	1.45	1.76	0.221	2.29	-0.694	6.03	11.6	9.99	9.26	10.5
TCTTGTACATCAATAGAGGTTAAGAAAGTGCGCT	0.725	3.49	0.473	1.79	0.532	1.82	0.201	1.72	3.01	2.08
AGAATGAGGCTATACGTAGATCAGGGAAGAAAGT	-0.393	-0.526	-0.213	-0.708	-0.243	0.0162	0.801	0.267	0.101	0.251
GCGACTCGGGCAAAGCAGGTTACCATAAGGTTGG	-0.00273	-0.166	-0.636	-0.448	-1.41	0.221	0.413	-0.165	-0.926	-0.846
CCTACTGGGCCACGAAAGGTCGTTGATTCAGTGA	0.933	1.81	0.373	1.5	-0.704	2.67	2.53	2.93	0.0833	1.96
CCAGACAGGTGAAAAGTAACTCAGTCTGGTACGC	-0.306	-0.0475	-0.078	0.0504	-0.286	1.01	1.08	2.27	0.369	1.43
TCTAATTGGTCAAAGGTCACACACTCGAAATGCG	6.13	5.81	4.4	5.53	2.67	6.59	10.7	9.75	10.1	12
CCGAGTAGGTTATGGGGCCTTCAGGCAACGGTGA	0.0359	0.107	-0.191	0.353	-0.362	1.33	1.43	2.56	0.26	1.58
CCTGCTAGGTCATGGTCAGCCAATCTACAGTATG	3.64	2.66	-0.0941	1.68	-0.0584	3.49	2.75	2.89	0.768	1.98
TGTCAAAGTGCAAAGGTAACGTAAGTATCCACAC	1.4	1.63	-0.525	1.5	-0.151	3.32	5.23	5.16	2.4	4.4
TCTTGTAGATCAAGCAGGTTAAGTAAGCCTGAGT	0.318	0.3	-0.426	0.29	-0.426	0.576	-0.618	1.2	2.3	1.78
TCTAGCAGGCCAGAGGGTCAATCAAGAGGTACGG	1.44	1.33	-0.494	1.43	-1.31	2.66	1.61	3.01	2.27	2.91
TCATATAGGTAAAAGCTGAAAGTCGGTGTGGTAA	0.59	0.549	-0.108	0.664	-0.24	1.41	0.589	2.74	3.52	3.25
AGAATGAGGTTATAGGTAGATCAGGGAAGAAAGT	2.06	2.1	0.425	1.89	0.41	3.67	4.23	4.73	3.33	4.47
AGACCAAGGTGATCGTGAGGTCGTTGATACTAAC	1.27	0.891	0.368	0.98	-0.813	1.58	0.415	0.494	0.11	0.313
CCGACTGGGGCAAGGTTACCATTACGCACAGCCA	0.0277	0.227	-0.221	0.492	-0.9	1.75	2.79	3.17	0.732	2.4
CGAACTAGTTCATTGACAGGACAGTGAATAGTAA	0.24	0.585	0.0589	0.212	-0.317	0.375	0.284	0.0577	-0.0865	-0.122
TCATATAGGTAAAGGTGAAAGTTGAACGATATGA	1.54	1.75	0.158	1.89	-0.399	4.3	5.92	5.66	5.22	5.99
TCGAGAAGGTTAGTCGGGGCATTCAGCCAACATA	0.663	0.631	-0.271	0.863	-0.323	1.32	0.00646	1.2	1.72	1.33
ACTAGCAGGCCTAGGGTCACTCAAGATTAGTCCG	1.77	1.89	-0.469	1.82	-0.871	2.81	1.99	3.41	1.39	2.89
ATCTCTAGCTAAAGTTCAGTGAAAGATCGATAGA	0.485	1.83	1.89	1.01	0.585	1.74	1.63	3.25	1.53	2.85
GCTGCTAGGTCAACTGATGGTCAGCTCAAGCTCG	4.04	3.02	0.195	2.03	0.0529	3.43	2.32	2.98	0.574	1.74
ACTTACGGGTCAACGAGGTGATAGCACGCGTATA	6.81	4.17	0.0422	3.7	0.296	5.53	5.36	5	2.26	4.11
